# Where “and” joins values, the source holds several entries; their conditions need not be identical. Equal values may be shown once. Calls of active or inactive are those of the source.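 How the source made its calls: active means inhibition at or above 50% relative to wild type and mutant plate controls; inactive means inhibition below 50%.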
# Assay: loss of swimming-algae plug formation – whole organism, Chlamydomonas reinhardtii, WT vs cilia-less mutant, absorbance, 96-well, primary screen (AID 463189);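 further: 0% = wild type cc124 cells in DMSO and 100% = ciliumless bld1 mutant cells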
# Conditions: Chlamydomonas reinhardtii gravitaxis, OD600 absorbance, 2 days; at 10 µM; hits give high values
row,SMILES,inhibition
1,NCCCNCCSP(=O)(O)O,1.58% (inactive)
2,NC/C=C/C(=O)O,9.04% (inactive)
3,C=C/C(C)=C/[C@@]1(C)SC(=O)C(C)=C1O,5.01% (inactive)
4,c1ccc(C2CN3CCSC3=N2)cc1 (stereo not given),45.3% (inactive)
5,CN1CCc2ccccc2Cc2[nH]c3ccccc3c2CC1,10.8% (inactive)
6,CCCCN1CCC(COC(=O)c2cc(Cl)c(N)c3c2OCCO3)CC1,-6.29% (inactive)
7,OCc1ccc(-c2nn(Cc3ccccc3)c3ccccc23)o1,3.81% (inactive)
8,N#C/C(=C\c1ccc(O)c(O)c1)C(=O)c1ccc(O)c(O)c1,2.24% (inactive)
9,NC1(C(=O)O)CCc2cc(C(=O)O)ccc21 (stereo not given),4.42% (inactive)
10,CCCc1c(OCCCOc2ccc(OCC(=O)O)cc2)ccc(C(C)=O)c1O,0.316% (inactive)
11,N#CC(C#N)=C(N)/C(C#N)=C/c1ccc(O)cc1,5.33% (inactive)
12,O=[N+]([O-])c1cccc2c(Br)[nH]nc12,136% (active)
13,CC(C)NC[C@H](O)COc1cccc2[nH]ccc12,-3.11% (inactive) and 2.85% (inactive)
14,C#CC(N)CCC(=O)O (stereo not given),-0.038% (inactive)
15,Cc1ccc(C(=O)Nc2ccc(S(=O)(=O)O)c3cc(S(=O)(=O)O)cc(S(=O)(=O)O)c23)cc1NC(=O)c1cccc(NC(=O)Nc2cccc(C(=O)Nc3cc(C(=O)Nc4ccc(S(=O)(=O)O)c5cc(S(=O)(=O)O)cc(S(=O)(=O)O)c45)ccc3C)c2)c1,-3.04% (inactive)
16,CC(N)=NCCCC[C@@H](N)C(=O)O,7.31% (inactive)
17,CC(N)=O,0.285% (inactive)
18,COCC(=O)O[C@]1(CCN(C)CCCc2nc3ccccc3[nH]2)CCc2cc(F)ccc2[C@@H]1C(C)C,11.6% (inactive)
19,CCCCOc1cc(CC2CNC(=O)N2)ccc1OC (stereo not given),2.83% (inactive)
20,C[C@@H](CN1CCC(Cc2ccccc2)CC1)[C@@H](O)c1ccc(O)cc1,10.4% (inactive)

row,SMILES,inhibition
1,COc1ccccc1N1CCN(CCCNc2c(C)c(=O)n(C)c(=O)n2C)CC1,5.61% (inactive)
2,CCN(CC)C(=S)SSC(=S)N(CC)CC,12.2% (inactive)
3,O=c1[nH]c2cc([N+](=O)[O-])c([N+](=O)[O-])cc2[nH]c1=O,5.09% (inactive)
4,CC(C)(C)NCC(O)COc1nsnc1N1CCOCC1 (stereo not given),-8.84% (inactive)
5,CC(C)(C)c1ccc(S(=O)(=O)/C=C/C#N)cc1,155% (active)
6,O=S(=O)(c1cccc2c(Cl)cccc12)N1CCCNCC1,6.11% (inactive)
7,CCCCCCN(CCCCCC)C(=O)Cc1c(-c2ccc(F)cc2)[nH]c2ccccc12,8.52% (inactive)
8,COC1(C2=NCCN2)COc2ccccc2O1 (stereo not given),7.5% (inactive)
9,COc1cc2nc(N3CC=[N+](C(=O)c4ccco4)CC3)nc(N)c2cc1OC,6.38% (inactive)
10,O=c1ccc2c(OCCCCc3ccccc3)c3ccoc3cc2o1,10.5% (inactive)
11,CCCCCCCCCC(=O)NC(CN1CCOCC1)[C@H](O)c1ccccc1 (stereo not given in full),-8.57% (inactive)
12,O=C(O)CP(=O)(O)O,7.76% (inactive)
13,CC(C)Cc1ccc([C@H](C)C(=O)O)cc1,8.1% (inactive)
14,Cc1ccccc1/C=C/C1=NCCN1,3.42% (inactive)
15,NCCCNCCCCNCCCN,-2.56% (inactive)
16,CN(C)CCCO[C@@H]1[C@H]2OC(C)(C)O[C@H]2O[C@@H]1C(O)CO (stereo not given in full),0.355% (inactive)
17,Cn1cnc2c(NCc3ccccc3)nc(NCCO)nc21,5.79% (inactive)
18,CCCn1c(=O)c2[nH]c(-c3ccc(OCC(=O)NCCN)cc3)nc2n(CCC)c1=O,3.94% (inactive)
19,C[C@@H](NCCc1ccc(O)cc1)[C@@H](O)c1ccc(O)cc1,2.54% (inactive)
20,CCN1CCC[C@H]1CNC(=O)c1c(OC)ccc(I)c1O,9.9% (inactive)

# Reference: PubChem BioAssay
